“And” between values parts separate entries of the source, which are not always exact repeats. Equal entries are not always repeated. Results filed as inconclusive are left out. Entries that show only a call come without a potency. The source made the active and inactive calls. Calls come from the whole dose curve; as a rule, active = well fitted cell-killing curve with a large enough effect in the repeat runs; inconclusive = weak or mixed curves, or effect the other way; inactive = no such curve, though single readings can be large or run the other way.

This note sets out measurements from PubChem BioAssay (Tox21).
Potency is the fitted concentration of half-maximal effect.

This assay is described as follows: Caspase-3/7 induction in CHO-K1 cells by small molecules, qHTS cell viability counter screen (AID 1346979). Note: nearly all actives have a fitted effect of over 35% in size. Particulars: CellTiter-Fluor fluorescence, 17 h; series mostly up to 92.4 µM. From the text: National Center for Advancing Translational Sciences [NCATS]
NIH Chemical Genomics Center [NCGC]
U.S. Environmental Protection Agency [EPA]
National Institutes of Environmental Health Sciences [NIEHS]
National Toxicology Program [NTP]
U.S. Food and Drug Administration [FDA]
Apoptosis is a process of programmed cell death and plays a central role in the development of multicellular organisms. It is a highly regulated process and induces cell death by activating caspases, which are the members of cysteine aspartic acid-specific protease (caspase) family. Caspases involved in apoptosis are classified by their mechanism of action as initiator caspases (caspase-2, -8, -9 and -10) and executioner caspases (caspase-3, -6, and -7). Inhibition of apoptosis results in number of cancers, autoimmune diseases, inflammatory diseases and viral infection. To identify small molecule compounds that induce apoptosis, a homogeneous, luminescent Caspase-Glo 3/7 assay was used. Wild type CHO-K1 cells were used to screen Tox21 libraries for identifying caspase-3/7 activity inducers. Also cytotoxicity of the compounds was tested in parallel by measuring the cell viability using CellTiter-Fluor assay system in the same wells.
Tox21 Assay Protocol Summary:
CHO-K1 cells were dispensed at 1,500 per well in 5uL of culture medium into white solid bottom 1536-well plates (Corning Life Sciences, Corning, NY) using a Multidrop Combi (Thermo Scientific, Waltham, MA) dispenser. The assay plates were incubated at 37 C and 5% CO2 for 5hr, and then 23nL of compounds dissolved in DMSO and positive control were transferred using a Pintool station (Wako, San Diego, CA). The assay plates were incubated at 37C and 5% CO2 for 17hr. For cytotoxicity read, after 16hr incubation at 37C, 1uL CellTiter-Fluor reagent (Promega Corporation, Madison, WI) was added to each well of the assay plates using Flying Reagent Dispenser (FRD, Aurora Discovery, San Diego, CA). After 1hr incubation at 37C and 5% CO2, the fluorescence signal was quantified using a ViewLux plate reader (PerkinElmer, Shelton, CT).
For orientation: Quantitative high-throughput screening tests each substance at several concentrations.
As to `Cc1ccc2c(C)cccc2c1`, the Potency result was “inactive”.
For `CCC1(CCC(C)C)C(=O)NC(=O)NC1=O` the value was “inactive”; for `CCOP(=O)(O)C(N)=O`, “inactive”; for `CCOP(=S)(S)OCC`, “inactive”.
To `CC(Cl)C(=O)O` (stereo not given) belongs “inactive”.
For `COCc1cnc(C2=NC(C)(C(C)C)C(=O)N2)c(C(=O)O)c1` (stereo not given) the value was “inactive”.
For `Oc1cccc(Cl)c1`, the Potency entry was “inactive”.
For `CCCN(CCC)c1c([N+](=O)[O-])cc(C(C)C)cc1[N+](=O)[O-]` the value was “inactive”.
With `CCCCC(CC)CO[N+](=O)[O-]` (stereo not given), the Potency entry was “inactive”.
`C#CC(O)(C=CCl)CC` (stereo not given): the Potency result is “inactive”.
For `CC(C)(c1ccccc1)c1cc(-n2nc3ccccc3n2)c(O)c(C(C)(C)c2ccccc2)c1` the value was “inactive”; for `O=C1NC(=O)C(=O)C(=O)N1`, “inactive”; for `O=S(=O)(c1ccccc1)c1ccccc1`, “inactive”.
For `C=C(C)C(=O)OCCCCOC(=O)C(=C)C` the value was “inactive”; for `O=C([O-])c1ccccn1.O=C([O-])c1ccccn1.O=C([O-])c1ccccn1.[Cr+3]`, “inactive”; for `C#C[C@]1(O)CC[C@H]2[C@@H]3CCC4=CC(=O)CCC4=C3C=C[C@@]21CC`, 26.6 µM (active).
For `Nc1ccccc1C(=O)OCCc1ccccc1` the value was “inactive”.
Turning to `C[C@H]1O[C@H](OC2[C@@H](O)[C@@H](O)C(O)[C@H](O)[C@H]2O)[C@@H](N)C[C@@H]1N=C(N)C(=O)O` (stereo not given in full), the Potency result is “inactive”.
To `OCCSSCCO` belongs “inactive”; to `CC(C)c1ccc(OP(=O)(Oc2ccc(C(C)C)cc2)Oc2ccc(C(C)C)cc2)cc1`, “inactive”; to `C[N+]1(CCF)[C@@H]2CC[C@H]1CC(OC(=O)C(O)(c1ccccc1)c1ccccc1)C2` (stereo not given in full), “inactive”.
For `CC(C)(C)c1ccc(CCOc2ncnc3ccccc23)cc1` the value was “inactive”; for `O=C(CCl)CCl`, 50.3 µM (active) and 30.6 µM (active).
To `CN1C(=O)CN=C(c2ccccc2)c2cc([N+](=O)[O-])ccc21` belongs “inactive”.
For the compound `CCCCCCCCn1sccc1=O`, the Potency was 12.2 µM (active) and 11.4 µM (active).
`CCCN(CCC)C(=O)Cc1c(-c2ccc(Cl)cc2)nc2ccc(Cl)cn12`: the Potency is 33.5 µM (active).
Consider `c1ccc2c(c1)-c1cccc3cccc-2c13`, for which the Potency result was “inactive”.
For `CC(C)(C)N(NC(=O)c1ccc(Cl)cc1)C(=O)c1ccccc1` the value was 12.1 µM (active); for `O=C(NCNC(=O)NC1C(=O)NC(=O)N1CO)NC1C(=O)NC(=O)N1CO` (stereo not given), “inactive”; for `COc1cc(CC#N)cc(OC)c1OC`, “inactive”.
To `NC(=S)c1c(Cl)cccc1Cl` belongs “inactive”.
For `NP(N)(=O)NC(=O)c1ccc(F)cc1` the value was “inactive”; for `CCCC1CCCCN1` (stereo not given), “inactive”; for `C1CCNCC1`, “inactive”.
With `CCCCCl`, the Potency entry was “inactive”.
With `NC(=O)CF`, the Potency entry is “inactive”.
For `O=C1c2ccccc2C(=O)N1SC(Cl)(Cl)Cl` the value was 4.27 µM (active) and 5.45 µM (active).
To `SCc1ccccc1` belongs “inactive”; to `CN(C)N`, “inactive”.
On to `O=C(N/N=C/c1ccc([N+](=O)[O-])o1)c1cc([N+](=O)[O-])cc([N+](=O)[O-])c1O`, for which the Potency is 23.7 µM (active).
